Hits are enriched below; roughly 15% of the tested compounds scored in any of these assays.
SARS PLP yeast – qHTS of Yeast-based Assay for SARS-CoV PLP; S. cerevisiae expressing SARS-CoV PLpro, growth rescue; Potency, µM (doses to about 32.9 µM), without a hit: at the top dose activity, positive = growth rescue, actives largely listed as activators; actives 0.19% (n = 330,000); calls by dose curve; also: potency is read from the fitted curve at half-maximal effect; 0% is about no effect; nearly all actives have a fitted effect of over 55% in size
Sm TGR inh – qHTS Assay for the Inhibitors of Schistosoma Mansoni Peroxiredoxins; AID 485364, 2010; purified TGR, DTNB reduction, TNB absorbance 405 nm; Potency, µM (doses to about 114 µM), for inactives: at the highest dose activity change, negative = inhibition, usual class: inhibitors; Schistosoma mansoni thioredoxin glutathione reductase (TGR), Q962Y6; actives 3% (n = 360,000); also: potency is read from the fitted curve at half-maximal effect; % is scaled to controls: 0 for no effect and ±100 for the full control effect; nearly all actives have a fitted effect of over 60% in size
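First, TGR (20 nM dispensed) and NADPH were mixed with compound. Second, a 15 min room-temperature incubation followed. Third, further NADPH and then DTNB were added to start the reaction. Finally, TNB absorbance was monitored kinetically.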
Pf growth 48h – Primary qHTS for delayed death inhibitors of the malarial parasite plastid, 48 hour incubation. P. falciparum luciferase growth in erythrocytes, 48 h. Potency, µM (series often up to 28.7 µM), for inactives: top-dose activity change, negative = inhibition, actives largely listed as inhibitors. actives 5.9% (n = 310,000). AID 504832, 2011; also: potency is read from the fitted curve at half-maximal effect; % is scaled to controls: 0 for no effect and ±100 for the full control effect
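Cell-based growth assay: transgenic P. falciparum expressing firefly luciferase, cultured in red cells within RPMI 1640 containing 0.5% w/v Albumax, 24 mM bicarbonate and gentamycin. A drop in luciferase activity indicates inhibition.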
HCV inh – qHTS Assay for Inhibitors of Hepatitis C Virus (HCV) | Huh7.5.1 HCVcc-Cre infection, luciferase reporter, 44 h | Potency, µM (top dose mostly 41.8 µM), inactives show at the top dose activity change, negative = inhibition, hits mostly inhibitors | actives 3.4% (n = 340,000); also: potency is read from the fitted curve at half-maximal effect; % is scaled to controls: 0 for no effect and ±100 for the full control effect
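Reporter virus HCVcc-Cre (~0.5 moi) infects cells exposed to compound; seeding density 1,000 cells/well with 4 h settling beforehand. Luminescence, 15 sec read, taken 44 h post-infection following a 15 min RT substrate incubation.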
Pf growth 96h – Primary qHTS for delayed death inhibitors of the malarial parasite plastid, 96 hour incubation; P. falciparum luciferase reporter growth, 96 h; Potency, µM (top dose mostly 28.7 µM), without a hit: top-dose activity change, negative = inhibition, usual class: inhibitors; actives 6.9% (n = 320,000); AID 504834, 2011; also: potency is read from the fitted curve at half-maximal effect; % is scaled to controls: 0 for no effect and ±100 for the full control effect
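Luminescence readout: decreased luciferase signal marks inhibited growth of reporter-expressing P. falciparum in infected red cells (2% hematocrit, 0.05% parasitemia final), exposed to compound two generations (96 h, 37 C, 5% CO2).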
HCMV antiviral – qHTS Assay for inhibitors of the human cytomegalovirus (HCMV); HFF cells, HCMV-luciferase reporter, 72 h; active compounds read low; activity change, negative = inhibition, % at 57.5 µM; actives 4.5% (n = 410,000); AID 1259415, 2018; in the data active = activity change below about -60%; inconclusive = no clear call, values can overlap the other calls; inactive = above about -39%; also: % is scaled to controls: 0 for no effect and ±100 for the full control effect
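Cell-based, HFFs, 1000 cells/well, 16 h 37C; cpds in DMSO + HCMV-luc, MOI 1 PFU/cell; 72 h 37C; OneGlo luminescence after 5 min RT; norm. to buffer vs Salinomycin 10uM.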
* marks the source's active call; other numbers are inactive results; ? = inconclusive; . = not tested or not shown. Unless noted, calls follow the shape of the dose curve; as a rule, active = well fitted curve in the direction sought with a large enough effect; inconclusive = small, poorly fitted or top-dose-only effect, or another doubt; inactive = no such curve, though single readings can be large; an effect the other way counts as inactive or inconclusive.

SMILES | SARS PLP yeast | Sm TGR inh | Pf growth 48h | HCV inh | Pf growth 96h | HCMV antiviral
CCOC(=O)/C=C/C(=O)Nc1ccc(S(=O)(=O)Nc2cc(C)on2)cc1 | -2.8% | 11.2µM* | 10.4µM* | 4.7% | 26.5% | 31.7
Cc1ccc(C)c(S(=O)(=O)c2nnn3c2nc(NC2CCCC2)c2sccc23)c1 | . | 10.5% | . | . | . | -106.6*
Cc1cc(C(=O)N/N=C/c2c(C)[nH]c3ccccc23)n[nH]1 | 0.1% | 1.5% | 20.6% | 6.0% | 16.3% | 37.0
O=C1C(=O)c2cccc3cccc1c23 | -12.0% | -0.6% | 10.4µM* | 13.9% | 6.57µM* | ?
CCc1ccc(O)c(C(=O)c2cnc3cc(-c4ccc(C)cc4)nn3c2)c1 | . | -0.6% | . | . | . | 2.3
CCNc1sc(C(=O)c2cccs2)c(N)c1-c1nc2ccccc2s1 | -6.0% | -9.7% | ? | 5.01µM* | ? | -80.4*
CC1CCCC(C)N1C(=O)COC(=O)c1ccc2ccccc2n1 (centres undefined) | 2.7% | . | . | 9.1% | . | -5.0
COc1cc(CCCN2CCNC[C@@H]2c2ccccc2)cc(OC)c1OC | 6.5% | . | . | 15.1% | . | -71.9*
CCN(CC)S(=O)(=O)c1cc(NC(=O)[C@@H](NC(N)=O)C(C)C)ccc1C | 2.7% | -2.6% | 2.5% | 5.4% | 0.2% | 34.0
Cc1ccc(C)c(NC(=O)c2cc(-c3cc(C)c(C)cc3O)n[nH]2)c1 | 1.5% | 28.6% | 6.57µM* | ? | ? | -77.7*
CCC(C)(C)NC(=O)C(c1cccc(OC)c1OC)N(CCOC)C(=O)CCC(=O)Nc1cc(C)on1 (centres undefined) | 0.8% | -4.3% | 2.9% | 0.3% | 10.4µM* | -37.0
O=C(CNc1cccc(S(=O)(=O)N2CCCCC2)c1)Nc1cccc(F)c1 | 1.9% | -2.6% | 2.94µM* | -21.8% | 2.33µM* | ?
c1cncc(C2Nc3cccc4cccc(c34)N2)c1 | 2.6% | 8.91µM* | ? | 0.1% | ? | 6.8
O=C(COc1ccc2ccccc2c1)N1CCN(Cc2c[nH]c3ccccc23)CC1 | -0.5% | -4.4% | 11.7µM* | ? | 3.29µM* | 40.7
CC(C)C(C)(C#N)NC(=O)CSc1nc2scc(-c3ccc(F)cc3)c2c(=O)n1Cc1ccccc1 (centres undefined) | 29.3% | 0.5% | 9.28µM* | -17.2% | 4.65µM* | -27.3
CCCCc1cc(=O)oc2cc(C)c3c(C(C)(C)C)coc3c12 | . | 2.1% | . | . | . | 4.3
Cc1cc(C)c2[nH]c(=O)c(C(c3nnnn3C(C)(C)C)N3CCN(C(=O)c4ccco4)CC3)cc2c1 (centres undefined) | 3.1% | 79.4µM* | ? | -5.0% | . | .
O=[N+]([O-])c1c(Nc2cccc(O)c2)cc(Cl)c2nonc12 | -11.1% | 0.355µM* | 1.6% | ? | 87.0% | -102.0*
CCc1noc(C)c1C(=O)NC1CC(C)(C)Cc2c1cnn2-c1ccccc1 (centres undefined) | -2.5% | -9.4% | -22.9% | . | 9.28µM* | 13.9
COc1cc(OC)cc(C(=O)NCC(=O)N2CC=C(c3ccccc3)CC2)c1 | 2.2% | -2.2% | -5.1% | ? | 4.3% | -4.9
CC(c1ccccn1)N(C)C(=O)c1ccc2nc(Cc3ccccc3F)oc2c1 (centres undefined) | 2.5% | -5.9% | 11.8% | 14.3% | -0.1% | 69.0
Cn1c([N+](=O)[O-])cnc1N1CCN(c2nncs2)C1=O | -1.9% | -2.6% | 42.6% | -7.8% | 18.5% | ?
CCNC(=O)NC(=O)C(C)Sc1nc2ccccc2c(=O)n1-c1cccnc1 (centres undefined) | -3.8% | -0.6% | 1.04µM* | 12.2% | 0.928µM* | 30.6
O=C1c2cccc3cccc(c23)C(=O)N1OS(=O)(=O)c1ccccc1 | -2.4% | -0.3% | ? | 13.6% | -11.1% | -13.4
CCn1c(/C=C/c2ccccc2)nc2ccccc21 | -12.5% | 10.4% | 265.9% | 7.94µM* | -78.5% | 63.0
SMILES | SARS PLP yeast | Sm TGR inh | Pf growth 48h | HCV inh | Pf growth 96h | HCMV antiviral
O=C(NCc1ccco1)c1ccc2c(c1)N(Cc1c(F)cccc1Cl)C(=O)c1ccccc1S2 | . | -10.0% | . | . | . | -25.7
O=C(O)CCCN1C(=O)/C(=C/C=C/c2ccco2)SC1=S | -0.2% | 1.78µM* | -2.4% | 42.4% | 7.6% | ?
CCOc1ccc(Cn2c(C)nc([N+](=O)[O-])c2SCC(O)CCl)cc1[N+](=O)[O-] (centres undefined) | -0.6% | 10.7% | 10.4µM* | 5.5% | . | -19.1
COCC1CCN(Cc2c(C(=O)N3CCc4ccccc4C3)nc3ccc(Cl)cn23)C1 (centres undefined) | -6.6% | 20µM* | ? | -13.1% | ? | 34.8
CCOC(=O)N1CCN(CC(O)COC2CC(C)CCC2C(C)C)CC1 (centres undefined) | -3.3% | -1.8% | ? | -10.4% | . | 24.8
COc1ccc(CN(C(=O)CN2C(=O)NC3(CCC(C)CC3)C2=O)C(C)Cc2cccs2)cc1 (centres undefined) | -2.4% | 1.5% | 9.28µM* | ? | 11.7µM* | -4.5
O=c1[nH]c2cc(Cl)cc([N+](=O)[O-])c2c2ccc(Cl)cc12 | . | . | . | . | . | -22.1
CCOc1ccc(CCNC(=O)c2cc3c(-c4ccccc4F)nn(C)c3s2)cc1OCC | . | -0.6% | . | . | . | -65.2*
O=C(Cn1nc(CNc2ccc(Br)cc2)[n+]2c1CCCCC2)c1ccc([N+](=O)[O-])cc1 | -2.0% | 50.1µM* | 2.08µM* | -5.8% | ? | -91.5*
Cc1ccc(S(=O)(=O)c2cn(Cc3ccccc3F)c3cc4c(cc3c2=O)OCO4)cc1 | . | 17.0% | . | . | . | -4.1
CC(C)(C)OC(=O)N1CCN(c2ccc([N+](=O)[O-])cc2)CC1 | 0.2% | 3.4% | -3.0% | 12.7% | 6.8% | 8.6
CN1CCN(c2ccccc2NC(=O)c2ccc(F)cc2)CC1 | -0.4% | 13.1% | ? | -7.0% | ? | 8.4
COc1cccc(C2c3c(-c4cc(Cl)c(C)cc4O)n[nH]c3C(=O)N2Cc2cccnc2)c1 (centres undefined) | 11.1% | 0.0% | . | ? | 6.57µM* | 5.8
CCN(CC(=O)NCc1cccs1)C(=O)CCC(=O)c1ccc(F)cc1 | 0.8% | -12.5% | -6.7% | 22.4% | 3.0% | -16.4
O=C(CSc1nc(-c2cccs2)cc(C(F)(F)F)n1)NCc1ccco1 | . | ? | -22.0% | ? | 99.4% | -75.4*
Cc1cccc2cc(/C=N/NC(=O)[C@H]3C[C@@H]3c3ccccc3)c(Cl)nc12 | 0.4% | 2.3% | 0.3% | -8.0% | 7.3% | -29.0
O=C(NCc1ccccc1C(F)(F)F)C1CCC(=O)N(C2CC2)C1 (centres undefined) | ? | -0.6% | 14.1% | 5.1% | -45.2% | 22.5
COc1ccc(/C=C2\SC(=O)N(CCNC(=O)CN3C(=O)NC4(CCCC4)C3=O)C2=O)cc1 | 2.4% | 0.7% | 30.2% | ? | 3.3% | -21.5
CC1=C(C(=O)OCC2CCCO2)C(c2ccc(Cl)c(Cl)c2)NC(=O)N1 (centres undefined) | -0.1% | 5.2% | ? | ? | ? | -32.9

Source: PubChem BioAssay
